In PubChem BioAssay (NCATS):
Inconclusive results are not listed. Active and inactive are the calls of the source. The call rests on the fitted dose curve; in most records, active means well fitted inhibition curve with a large enough effect; inconclusive means small, poorly fitted or top-dose-only effect; inactive means flat fitted curve, though single readings scatter.

System: CP203
Assay: qHTS profiling for inhibitors of Plasmodium falciparum proliferation (AID 504749);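 further: 0% = DMSO vehicle and full inhibition = artemisinin control; nearly all actives have a fitted effect of over 60% in size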
Conditions: P. falciparum in erythrocytes, SYBR Green DNA, 72 h; series mostly up to 28.7 µM; activity, negative = inhibition: at the top concentration
Text: NIH National Institute of Allergy and Infectious Diseases [NIAID] NIH Chemical Genomics Center [NCGC] MLPCN Grant: None Assay Provider: Xinzhuan Su, NIAID NCGC Assay Overview: Plasmodium falciparum is a virulent malarial parasite that kills 1-2 million people worldwide each year. Transmitted by mosquitoes, the sporozoite form of the parasite enters the blood stream to infect hepatocytes, where they become merozoites that infect red blood cells (erythrocytes). Within erythrocytes, merozoites begin a […] cycle of growth and division, after which the parasite is released to infect new red blood cells. Gametocytes, which form within erythrocytes as well, circulate in the bloodstream and are ingested by the mosquito, thereby completing the life cycle. To profile malarial isolates for differential chemical responses and to identify inhibitors of malarial growth, an assay that measures P. falciparum growth and replication within erythrocytes was employed. This assay uses a DNA binding fluorescent dye (SYBR Green) to detect parasite DNA following cell lysis. Because mature erythrocytes lack DNA, only Plasmodium-derived DNA is detected.
NCGC Assay Protocol Summary: The SYBR Green viability assay was adapted from a method described previously (Plouffe et al., 2008). For screening 3 ul culture medium was dispensed into 1536 well black clear bottom plates (Aurora Biotechnologies) using a Multidrop Combi (Thermo Fisher Scientific Inc.), 23 nL compounds in DMSO were added by a pin tool (Kalypsys), and 5 ul of erythrocytes infected with P. falciparum (0.3% parasitemia, 2.5% hematocrit final concentration) were added. The plates were incubated at 37 C in a humidified incubator in 5% CO2 for 72 h, and 2 ul lysis buffer (20 mM Tris HCl, 10 mM EDTA, 0.16% saponin, 1.6% triton X, 10X SYBR Green I supplied as 10,000X […] by Invitrogen) was added to each well. The plates were mixed for 25 sec with gentle shaking and incubated overnight at room temperature in the dark. The following morning, fluorescence intensity at 485(14) nm excitation and 535(25) nm emission wavelengths was measured on an EnVision (Perkin Elmer) plate reader. Plate reads were normalized relative to the control inhibitor (0.29 uM artemisinin) and vehicle (DMSO) wells present on each plate and then corrected by an algorithm using vehicle-only control plates at the beginning and end of the compound plate stack.

| Structure (SMILES) | outcome | activity, negative = inhibition |
| --- | --- | --- |
| COc1ccccc1N1CCN(CCCNc2cc(=O)n(C)c(=O)n2C)CC1 | inactive |  |
| CCCNC(=O)NS(=O)(=O)c1ccc(Cl)cc1 |  | -9.12% (inactive) |
| CCN(CC)C(=O)c1ccc(O)c(OC)c1 | inactive |  |
| C[C@@H](O)[C@H]1C(=O)N2C(C(=O)O)=C(S[C@@H]3CN[C@H](C(=O)N(C)C)C3)[C@H](C)[C@H]12 |  | -7.79% (inactive) |
| CC(=O)c1ccc(S(=O)(=O)NC(=O)NC2CCCCC2)cc1 |  | -2.1% (inactive) |
| CCCCCN(C)CCC(O)(P(=O)(O)O)P(=O)(O)O |  | 7.22% (inactive) |
| C[N+](C)(C)CCCCCC[N+](C)(C)C |  | 6.37% (inactive) |
| CC(=O)CCCCn1c(=O)c2c(ncn2C)n(C)c1=O |  | -0.616% [at 12.8 µM] (inactive) |
| O=C(O)c1c(Cl)c(Cl)c(Cl)c(Cl)c1-c1c2cc(I)c(=O)c(I)c-2oc2c(I)c(O)c(I)cc12 |  | -11.6% (inactive) |
| CC1(C)O[C@H]2C[C@@H]3[C@H]4CCC5=CC(=O)C=C[C@]5(C)[C@@]4(F)[C@@H](O)C[C@]3(C)[C@]2(C(=O)CO)O1 |  | -9.57% (inactive) |
| Cc1cnc(C(=O)O)c[n+]1[O-] |  | 3.72% (inactive) |
| CCN(CC)CCNC(=O)c1ccc(N)cc1 |  | 10.4% (inactive) |
| O=C1NCC2(CCN(CCc3ccccc3)CC2)O1 |  | 2.68% (inactive) |
| COc1ccc(Cc2nccc3cc(OC)c(OC)cc23)cc1OC |  | -10.5% [at 12.8 µM] (inactive) |
| CC(=O)N[C@@H](CS)C(=O)O |  | -1.43% (inactive) |
| O=C(O)c1cc(-c2ccccc2)nc2ccccc12 |  | -0.635% (inactive) |
| CCCCC1C(=O)N(c2ccccc2)N(c2ccccc2)C1=O |  | -11.2% (inactive) |
| NCCS |  | 6.06% (inactive) |
| O=C(NCCN1CCOCC1)c1ccc(Cl)cc1 |  | 7.11% (inactive) |
| CC/C(=C(\c1ccccc1)c1ccc(OCCN(C)C)cc1)c1ccccc1 |  | -7.11% (inactive) |
| O=C1Nc2ccc(Cl)cc2C(C#CC2CC2)(C(F)(F)F)O1 (centres undefined) |  | -4.8% (inactive) |
| CCN1CCC[C@H]1CNC(=O)c1cc(S(N)(=O)=O)ccc1OC |  | -3.03% (inactive) |
| NC(N)=Nc1nc(CSCC/C(N)=N/S(N)(=O)=O)cs1 |  | 1.32% (inactive) |
| CCOC(=O)O[C@]1(C(=O)OCCl)CC[C@@H]2[C@H]3CCC4=CC(=O)C=C[C@]4(C)[C@@H]3[C@@H](O)C[C@@]21C |  | -7.49% (inactive) |
| O=C1NC(=O)C(c2ccccc2)(c2ccccc2)N1 |  | -0.0567% (inactive) |
| Clc1ccc(Cn2c(CN3CCCC3)nc3ccccc32)cc1 |  | -15.9% [at 12.8 µM] (inactive) |
| CCN(CC)CCOC(=O)c1ccc(N)cc1 |  | 6.67% [at 12.8 µM] (inactive) |
| O=C(O)Cc1cccc2ccccc12 |  | 1.76% (inactive) |
| O=c1[nH]cnc2c1ncn2[C@H]1CC[C@@H](CO)O1 |  | -9.76% (inactive) |
